Not all results are given here.
aSyn UTR act: Activators via SNCA 5'UTR binding, MLPCN. actives 7.1% (n = 300,000). alpha-synuclein 5'UTR reporter, activators screen. activity score, % (tested at 7.5 µM), hits read low; in the data active means activity score below about -60%
* hit, by the source's call.

SMILES	aSyn UTR act
CC1CCc2c(sc(NC(=O)c3nc4ncccn4n3)c2C#N)C1 (stereo not given)	-147.9*
CCCCNC(=O)Cn1nc([N+](=O)[O-])c([N+](=O)[O-])c1C	-138.3*
CCOC(=O)Cc1csc(NC(=O)c2cnc3sc(C)cn3c2=O)n1	-111.9*
COc1ccc2cc3cc(C(=O)NC4CC4)sc3nc2c1	56.7
c1ccc(-c2csc(N3CCCCCC3)n2)cc1	-139.0*
CCC1CCCCN1C(=O)c1cc(-c2ccc(Cl)c(Cl)c2)on1 (stereo not given)	-93.5*
C/C(=N\Nc1ccc(C(=O)O)cc1)c1ccc(Cl)s1	-87.0*
O=C(Nc1ccccc1)C1=C[C@@H](c2ccccc2)C[C@@H](OCc2ccc(CO)cc2)O1	-94.2*
COc1cc(/C=N/Nc2nc(N3CCCC3)nc(N3CCCC3)n2)ccc1OCc1ccccc1F	-71.6*
COc1ccc(C(=O)NOCc2ccccc2)cc1	-74.3*
COC(=O)c1sc(NC(=O)c2cc3c(s2)CCCC3)nc1C	-204.4*
COc1ccccc1N1CCN(c2ccnc3cc(Cl)ccc23)CC1	86.6
Cc1cccc2sc(NNC(=O)c3ccc(S(=O)(=O)N4CC(C)CC(C)C4)cc3)nc12 (stereo not given)	81.5
COc1cccc(C(=O)OCC(=O)c2c[nH]c3ccccc23)c1O	-105.5*
O=C(Nc1nc2ccccc2[nH]1)c1ccccc1[N+](=O)[O-]	-118.0*
COc1ccc(C(=O)NC(=S)NNC(=O)c2cnccn2)cc1OC	90.5
CN(C)c1cccc(C(=O)Nc2ccc3nc4n(c(=O)c3c2)CCCCC4)c1	-81.4*
Cc1noc(/C=C/c2ccc(-c3ccccc3Cl)o2)c1[N+](=O)[O-]	-62.6*
CCc1ccc(CNc2ccc3c(c2)ncn3CC)cc1	-176.8*
Cc1nc(NC(=O)CSc2nnnn2C)sc1C	-120.9*
Cc1c(NC(=O)c2cc(C3CC3)on2)c(=O)n(-c2ccccc2)n1C	-61.7*
Cc1ccc(C(=O)CC(=O)c2ccccc2)cc1	-237.9*
Cc1ccc(C#N)c(SCc2nnc(-c3ccc(Cl)cc3)o2)n1	89.7
CCOC(=O)c1ccc2nc(NC(=O)C(C)C)sc2c1	-112.6*
Fc1cc2[nH]c(=S)[nH]c2cc1Cl	41.8
SMILES	aSyn UTR act
COc1ccccc1C(=O)Nc1ccc2c(c1)OCO2	-245.5*
COc1ccc(-c2cc(-c3ccc(OC)c(OC)c3)n[nH]2)c(O)c1	-163.0*
Cc1ccc(C(=O)COc2ncnc3cc(Cl)ccc23)cc1	-76.0*
COc1ccc(C(=O)NC(=O)COC(=O)c2ccc3ncsc3c2)cc1	-82.1*
CCOC(=O)c1oc2cccc(O)c2c1C	-80.8*
COc1ccc(-c2coc3cc4oc(=O)c5ccccc5c4cc23)cc1F	81.1
O=C(NCc1cccs1)c1csc2ccccc12	-61.7*
CCOC(=O)c1sc(=NC(=O)c2cccc(C)c2)n(C)c1C	-151.4*
O=C(Nc1nc2ccccc2s1)c1ccc(F)cc1	-89.4*
Oc1csc(Cc2nc(-c3ccc(-c4ccccc4)cc3)cs2)n1	-112.3*
CCCCOc1ccc(C(=O)NNC(=S)NC(=O)CC)cc1	85.4
CC(C)Oc1ccc(C(=O)Nc2ccc(NC(=O)c3ccco3)c(Cl)c2)cc1	-106.0*
CC(=O)Nc1ccc2nc(NC(=O)c3ccc([N+](=O)[O-])o3)sc2c1	-100.0*
Cc1cc(=O)oc2cc(NC(=O)c3c(Cl)cnn3C)ccc12	-76.1*
O=C(/C=C/c1cccs1)Nc1cccc(NC(=O)/C=C/c2cccs2)n1	-180.9*
O=C(Nc1cnc2ccccc2c1)c1ccco1	-94.9*
Cc1ccc(O)c(NC(=O)c2noc3c2CCCCC3)c1	-184.4*
CN(C)c1ccc(CNc2ccc3c(c2)ncn3C(C)(C)C)cc1	-61.6*
Cc1cccc(-n2c(N)c(C(=O)NCCN3CCOCC3)c3nc4ccccc4nc32)c1	-82.5*
CCN(CC)Cc1ccc(NC(=O)c2sc3cc(Cl)ccc3c2Cl)cc1	104.4
Clc1cccc(Nc2ncnc3c2cnn3-c2ccccc2)c1	-86.3*
CSc1n[nH]c(-c2ccc(C(F)(F)F)cc2)n1	-68.1*
CC(=O)c1ccc(NC(=S)NCCc2cccc(Cl)c2)cc1	-178.7*
COc1ccc(C(=O)NCCC2=CCCCC2)cc1	57.0
Oc1c(C(Nc2nc3ccccc3s2)c2ccco2)ccc2cccnc12 (stereo not given)	65.8
Cc1ccc(C(=O)c2c3ccc([N+](=O)[O-])cc3[n+]([O-])n2CCCN)cc1	63.3
CCCn1c(CN2CCN(C(=O)OCC)CC2)nc2cc(NC(=O)C(C)C)ccc21	-70.2*
COc1ccc(/C=C/C(=O)c2ccc[nH]2)c(OC)c1OC	-194.2*
COc1ccc(Nc2oc(-c3ccc(F)cc3)nc2C#N)cc1	-232.6*

Screening data deposited in PubChem BioAssay by Broad Institute.
